Results taken from the supplement of paper PMC3545927.
The list shows a part of the results. The true hit rate is not given.

Target: furin, P09958
Test: furin cleavage Z-score vs untreated control; higher = more cleavage, active = 3.5 or more, inactive = 1 or less, 8 variable residues between constant flanks
Protocol: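 Multiplexed peptide-cDNA fusion cleavage assay. 8-mer variable peptides flanked by constant Cys-Ala (N-term) and Ala-Gly-Asn-Ala-Ser-Ala-Ser-Ala (C-term) and conjugated to a cDNA oligonucleotide were bead-immobilised via the N-terminus. They were treated with purified furin at a 1:10 enzyme:substrate ratio in 50 mM HEPES pH 7.5, 1 mM CaCl2, 100 mM NaCl for 7.5, 15 or 30 min. Released cDNA was counted by next-generation sequencing, and log counts versus no-furin controls were lowess-adjusted and converted to robust Z-scores.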

furin, P09958, sequence (P09958 whole entry): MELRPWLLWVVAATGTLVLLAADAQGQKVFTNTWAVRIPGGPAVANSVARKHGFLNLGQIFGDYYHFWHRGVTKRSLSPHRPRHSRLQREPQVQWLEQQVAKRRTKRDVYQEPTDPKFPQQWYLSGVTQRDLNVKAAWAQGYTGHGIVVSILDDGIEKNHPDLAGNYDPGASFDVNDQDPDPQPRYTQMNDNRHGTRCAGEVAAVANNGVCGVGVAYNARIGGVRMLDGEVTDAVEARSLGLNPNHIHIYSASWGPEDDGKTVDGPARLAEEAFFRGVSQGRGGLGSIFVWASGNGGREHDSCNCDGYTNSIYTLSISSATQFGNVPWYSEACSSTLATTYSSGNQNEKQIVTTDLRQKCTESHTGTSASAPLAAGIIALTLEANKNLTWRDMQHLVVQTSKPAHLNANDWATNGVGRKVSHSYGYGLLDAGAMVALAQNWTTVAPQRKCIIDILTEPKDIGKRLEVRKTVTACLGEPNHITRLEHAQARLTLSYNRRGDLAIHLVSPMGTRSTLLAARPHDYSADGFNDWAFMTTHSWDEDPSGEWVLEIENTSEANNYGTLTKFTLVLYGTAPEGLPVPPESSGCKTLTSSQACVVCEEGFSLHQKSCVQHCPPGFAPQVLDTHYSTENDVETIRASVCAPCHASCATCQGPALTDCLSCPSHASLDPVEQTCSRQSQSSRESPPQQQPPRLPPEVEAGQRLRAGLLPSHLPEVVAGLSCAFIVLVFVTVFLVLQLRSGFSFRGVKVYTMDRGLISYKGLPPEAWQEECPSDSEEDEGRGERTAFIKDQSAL

Sequence	furin cleavage Z-score (7.5 min)	furin cleavage Z-score (15 min)	furin cleavage Z-score (30 min)
CAMEECSIHLAGNASASA [HC1724]	0.188 (inactive)	1.13	0.153 (inactive)
CARTRRTSKPAGNASASA [FS-1937]	0.687 (inactive)	3.02	2.44
CARTRRSINSAGNASASA [FS-2316]	7.8 (active)	8.93 (active)	7.57 (active)
CARTRRNIDAAGNASASA [FS-3111]	6.35 (active)	7.27 (active)	4.76 (active)
CAVRSRSIRSAGNASASA [FS-1663]	11.3 (active)	11.8 (active)	8.54 (active)
CARTRRCVCVAGNASASA [FS-3213]	-0.371 (inactive)	-0.858 (inactive)	-0.127 (inactive)
CAVTNDCPNSAGNASASA [HC262]	-1.55 (inactive)	-2.42 (inactive)	-2.48 (inactive)
CAASSRNIRSAGNASASA [FS-924]	5.59 (active)	8.19 (active)	6.71 (active)
CAEVVTSTLVAGNASASA [HC2225]	-0.125 (inactive)	0.377 (inactive)	-0.731 (inactive)
CAEKVVCCSMAGNASASA [HC2134]	-0.767 (inactive)	0.357 (inactive)	-1.09 (inactive)
CAVHFRSIRSAGNASASA [FS-308]	8.08 (active)	8.31 (active)	5.71 (active)
CALDRRSQRSAGNASASA [FS-910]	2.25	3.02	4.23 (active)
CALSRRSISKAGNASASA [FS-2871]	0.267 (inactive)	1.81	-1.35 (inactive)
CALSAFSLHSAGNASASA [HC1605]	0.383 (inactive)	0.938 (inactive)	1.75
CAMSIRSDRSAGNASASA [FS-1646]	1.46	0.662 (inactive)	1.58
CALSRRSIRSAGNASASA [FS-461]	10.4 (active)	11.5 (active)	9.32 (active)
CAMEECSDHLAGNASASA [HC1731]	-0.133 (inactive)	-1.7 (inactive)	1.31
CAKCLIRLKPAGNASASA [HC965]	-0.996 (inactive)	0.139 (inactive)	0.507 (inactive)
CATLEVVTSTAGNASASA [HC2278]	2.04	-0.134 (inactive)	-0.107 (inactive)
CAPSPVVVGTAGNASASA [HC416]	0.116 (inactive)	0.136 (inactive)	-0.669 (inactive)
CAPSERTRRTAGNASASA [FS-1553]	6.49 (active)	7.9 (active)	7.83 (active)
CATSPRTKRTAGNASASA [FS-1576]	10.8 (active)	10.5 (active)	8.67 (active)
CASSFRFPRTAGNASASA [FS-196]	0.00727 (inactive)	0.495 (inactive)	1.37
CASSPRCKRTAGNASASA [FS-724]	6.48 (active)	5.33 (active)	4.2 (active)
CAPTGSGKSTAGNASASA [HC776]	-0.612 (inactive)	-0.784 (inactive)	0.917 (inactive)
CAPTRRTKRTAGNASASA [FS-76]	10.6 (active)	10.9 (active)	7.13 (active)
CATSGITGDNAGNASASA [HC1339]	0.521 (inactive)	-1.94 (inactive)	-2.62 (inactive)
CAVVPCHRPSAGNASASA [HC2310]	0.864 (inactive)	0.937 (inactive)	1.82
